Screens deposited in PubChem BioAssay by National Center for Advancing Translational Sciences (NCATS).
Rows were chosen to be rich in hits. Some 19% of all compounds tested hit in one or more screens of this group.
HT1080 IDH1KD tx – HT-1080 IDH1 knockdown cell toxicity (counter line). Potency, µM (highest dose often 46.1 µM), for inactives: at the top dose activity, negative = toxicity, usual class: cytotoxic. HT-1080 IDH1 knockdown viability, ATP luminescence, 48 h. 2% of 360,000 active;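 further: potency means the concentration at half of the fitted maximal effect; 0% = DMSO wells and -100% = cell-free medium wells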
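Assay cells: HT-1080 with IDH1 knockdown, 750 per well, RPMI/5% FBS. Exposure: 48 h at 37 °C following 2 h pre-incubation. Read: CellTiter-Glo luminescence; fitted concentration-response, curve class assigned.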
TDP1 cell noCPT – qHTS for Inhibitors of human tyrosyl-DNA phosphodiesterase 1 (TDP1): qHTS in cells in absence of CPT. 15% of 420,000 active. Potency, µM (doses to about 46.2 µM), for inactives: at the highest dose activity change, negative = growth inhibition, actives largely listed as inhibitors. AID 686978, 2013. DT40 Tdp1-/- hTDP1 cells, no CPT, ATP luminescence, 48 h; further: potency means the concentration at half of the fitted maximal effect; nearly all actives have a fitted effect of over 55% in size
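A cellular qHTS used chicken DT40 cells lacking endogenous Tdp1 but carrying stably transfected human TDP1. Compounds were applied without camptothecin, and cell growth kinetics were judged by ATP-dependent luminescence after ≥48 hr.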
DT40 TDP1 CPT – DT40-hTDP1 cell growth loss with CPT | chicken DT40 Tdp1-/-;hTDP1 cells + 20 nM CPT, ATP luminescence, 48 h | Potency, µM (doses to about 46.2 µM), inactives show at the top dose activity change, negative = growth inhibition, most hits filed as inhibitors | 12% of 420,000 active | AID 686979; further: potency means the concentration at half of the fitted maximal effect; nearly all actives have a fitted effect of over 55% in size
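Chicken DT40 Tdp1-/- cells complemented with human TDP1, 400 cells/well, exposed to compounds plus 20 nM camptothecin for at least 48 h at 37 C; viability read as ATP content by CellTiter-Glo luminescence.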
IL1B secr inh – inflammasome signaling inhibition, IL-1 beta readout. AID 743279. 4.7% of 360,000 active. THP-1 LPS/ATP IL-1B secretion, AlphaLISA, 16 h; active compounds read low. activity change, % at 57.5 µM; in the data active means activity change below about -50%; inconclusive means mostly about -30% to -49%
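Secreted IL-1B measured by AlphaLISA bead assay after 16 h compound exposure of THP-1 cells; compounds (final up to 57.5 uM) added 1 h before LPS (250 ng/mL) and ATP (1.25 mM) stimulation; lower signal means less secretion.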
HT1080NT lethal – kills 2HG-producing HT-1080-NT fibrosarcoma cells; HT-1080-NT fibrosarcoma viability, CellTiter-Glo ATP luminescence, 48 h; Potency, µM (titrated, usually from 46.1 µM), without a hit: at the highest dose activity, negative = less viability, actives largely listed as cytotoxic; 1.6% of 360,000 active; AID 686970;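 further: NT is the 2HG producing partner of a matched IDH1 knockdown line; potency means the concentration at half of the fitted maximal effect; 0% = DMSO-treated cells and -100% = media-only wells without cells; nearly all actives have a fitted effect of over 55% in size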
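Fibrosarcoma NT cells, 750 per well in 5% FBS RPMI, were exposed to compound for 48 hours. Viability: CellTiter-Glo luminescence.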
* hit, by the source's call; ? = inconclusive; . = not tested or not shown; [ ] = another dose, or the depositor's remark. Unless noted, the call rests on the fitted dose curve; in most records, active means well fitted curve in the direction sought with a large enough effect; inconclusive means small, poorly fitted or top-dose-only effect, or another doubt; inactive means no such curve, though single readings can be large; an effect the other way counts as inactive or inconclusive. Unless noted, on the % scale 0 is the no-effect control and ±100 the full control effect.

SMILES	HT1080 IDH1KD tx	TDP1 cell noCPT	DT40 TDP1 CPT	IL1B secr inh	HT1080NT lethal
O=C(NCCc1ccc(Cl)cc1)c1cccn1-c1nnc(N2CCCCC2)s1	.	23.1µM*	?	.	.
CC(=O)Nc1ccc2nc(NC(=O)CS(=O)(=O)c3ccc(C)cc3)sc2c1	.	?	-25.4%	.	.
CC1Cc2ccccc2N1C(=O)c1cc2sccc2n1Cc1ccc(F)cc1 (configuration not stated)	-9.9%	16.4µM*	?	-21.9	-5.1%
COc1ccc(N=c2oc3cc(O)ccc3cc2C(=O)Nc2ccccn2)cc1OC	10.8%	2.06µM*	1.46µM*	-28.3	18.7%
O=C(c1cnc(N2CCCCC2)c2ccccc12)N1CCN(c2ccc(Cl)cc2)CC1	.	23.1µM*	14.6µM*	.	.
COc1ccc(/C(O)=C2/C(=O)C(=O)N(c3ccccn3)C2c2ccc(C(C)C)cc2)cc1 (configuration not stated)	1.5%	?	?	-3.2	-1.5%
CC1(C(=O)NCCC(F)(F)F)Cc2c(-c3cccc(C(F)(F)F)c3)ccnc2O1 (configuration not stated)	5.8µM*	3.26µM*	4.61µM*	0.0	20.6µM*
Cn1ncc2c(NCCc3ccccc3)nc(Cl)nc21	-21.7%	20.6µM*	23.1µM*	-9.2	-10.3%
COc1ccccc1CNC(=O)C1CCN(S(=O)(=O)c2ccc3c(c2)C(C)(C)C(=O)N3C)CC1	3.6%	?	?	-4.5	?
C=CCn1c(SCC(=O)NC(N)=O)nnc1-c1cc2c(s1)CCC(CC)C2 (configuration not stated)	-8.3%	?	-17.5%	-21.3	-0.4%
Cc1nc2sc(C(=O)OC(C)C)c(N)c2c(C)c1C	18.1%	2.2%	3.0%	21.3	14.2%
Cc1ccc(CCNC(=O)C2CCCN(c3nnc(C)c4c(C)n(-c5ccccc5)nc34)C2)cc1 (configuration not stated)	.	?	23.1µM*	.	.
CCCC(=O)N(C)c1ccc(/C=C2\C=Cc3ccccc32)cc1	.	2.24µM*	3.16µM*	.	.
O=c1/c(=C\c2ccc(F)cc2)sc2n1CCCN=2	-16.8%	?	?	0.0	-0.4%
CCc1ccc(NC(=O)c2nn(-c3ccc(OC)cc3)c(=O)c3c2c2ccccc2n3C)cc1	.	3.2%	4.2%	.	.
Cc1nn(C)cc1C(C(=O)NC1CCCCC1)N(C(=O)Cc1cccs1)c1ccc(Cl)cc1 (configuration not stated)	-23.9%	6.51µM*	2.91µM*	1.2	-4.2%
Cc1ccc(SCCC(=O)OC(C(=O)NC(N)=O)C(C)C)cc1 (configuration not stated)	11.4%	16.4µM*	16.4µM*	23.3	0.0%
COC(=O)CNC(=O)Cc1c(C)n(C(=O)c2ccc(Cl)cc2)c2ccc(OC)cc12	-11.4%	0.7%	-24.7%	23.5	-12.3%
O=C(CSc1nnc(-c2ccncc2)n1-c1ccccc1)NC1CC1	-2.7%	-19.9%	-2.4%	-2.5	-4.2%
CCCCN1C(=O)C(CC(=O)NC2CC2)CC(C(=O)N(C(C)C)C(C)C)=C1C (configuration not stated)	1.8%	-10.6%	10.3%	9.7	3.7%
CC(=O)Nc1ccc(NC(=O)C2(C)Cc3c(-c4ccccc4)ccnc3O2)cc1 (configuration not stated)	6.7%	-27.9%	?	-9.9	?
COc1ccc(CCN2C(=O)CN(C3CCCCCC3)C(=O)C2c2ccc(C)cc2)cc1OC (configuration not stated)	.	23.1µM*	?	.	.
CCCCCn1cnc2sc(-c3ccccc3)cc2c1=O	3.5%	-7.3%	-19.4%	-14.6	11.4%
CN1CCN(c2ccc(C(=O)c3ccccc3)cc2[N+](=O)[O-])CC1	24.2%	?	0.1%	-53.3*	-1.1%
Cc1ccc(NS(=O)(=O)c2cc(-c3cnc(C4CC4)o3)ccc2C)cc1Cl	.	5.17µM*	7.31µM*	.	.
SMILES	HT1080 IDH1KD tx	TDP1 cell noCPT	DT40 TDP1 CPT	IL1B secr inh	HT1080NT lethal
CCOc1ccc2[nH]c(=O)c(CN(Cc3nnnn3Cc3ccco3)C3CCCCC3)cc2c1	-8.8%	11.6µM*	?	-19.9	-6.3%
CC(=O)c1cc(-c2ccccc2)n(CC(=O)NCc2ccccc2C)c1C	.	-6.4%	?	.	.
CCn1c2ccc(F)cc2c2nnc(NN)nc21	8.6%	16.4µM*	?	15.9	3.5%
COc1ccc2c(c1)c(CC(=O)OC(C)C(=O)N(C)C)c(C)n2C(=O)c1ccc(Cl)cc1 (configuration not stated)	-1.9%	14.6µM*	20.6µM*	8.3	-4.2%
CCCCc1c(-c2cccc(F)c2)ncn1CCc1ccccc1OC	?	20.6µM*	20.6µM*	-74.2*	?
NC(=O)c1cnn2c(-c3ccc(Cl)cc3Cl)ccnc12	10.9%	-22.0%	-3.5%	5.2	-1.5%
COc1ccc(C(=O)NCc2cc(C)nc3ccccc23)cc1	?	?	?	98.5	?
CSc1ccc(Cl)c(C(=O)Nc2ccc(N3CCOCC3)cc2)c1	-28.0%	-17.8%	-27.8%	-8.4	0.8%
Cc1cc(=O)c2cc(Cl)ccc2[nH]1	-2.7%	5.17µM*	5.17µM*	11.5	5.8%
CCCCCCN1C[C@H](n2cc(C3CC3)nn2)[C@@H](O)C[C@@H]1c1ccccc1	?	9.2µM*	20.6µM*	6.7	?
COc1ccc(CC(=O)Nc2ccc(-c3cn4ccc(C)cc4n3)cc2)cc1	?	5.17µM*	5.8µM*	-7.2	14.6µM*
Cc1ccc(NC2=C(Cl)C(=O)OC2OC(=O)c2ccco2)cc1 (configuration not stated)	10µM*	16.4µM*	?	-12.6	?
CCC/C=C1/CCCOC(C(=O)NCc2ccc(C)o2)(C(F)(F)F)C1 (configuration not stated)	-3.5%	10.3µM*	7.31µM*	-62.7*	?
CC(=O)Nc1ccccc1OCC(=O)c1cc(C)n(Cc2cccs2)c1C	2.59µM*	1.46µM*	1.84µM*	-12.7	-13.2%
O=c1cc(N2CCCCC2)c(-c2ccccc2)nn1Cc1ccc(Cl)cc1Cl	?	18.4µM*	?	-2.2	?
Cc1ccc(C)c(N2CCN(C(=O)c3ccc4nc(N5CCOCC5)sc4c3)CC2)c1	-13.4%	13µM*	?	22.5	1.1%
CCCCCC(=O)N1C[C@@H](n2cc(C3CC3)nn2)[C@H](O)C[C@@H]1c1ccc(OC)cc1	-9.4%	?	?	21.6	-5.4%
COc1cccc(CC(O)CC2c3c(cc4c(c3OC)OCO4)CCN2C)c1 (configuration not stated)	-18.9%	14.6µM*	20.6µM*	0.0	-28.3%
